Measured values taken from PubChem BioAssay (Tox21).
Values joined by “and” are separate entries in the source; they are usually repeats but may differ in a detail not shown here. Identical values can stand only once. Results filed as inconclusive are left out. Active and inactive are the calls of the source. Unless noted, the call rests on the fitted dose curve; in most records, active means well fitted curve in the direction sought with a large enough effect in the repeat runs; inconclusive means weak or mixed curves; inactive means no such curve, though single readings can be large; an effect the other way counts as inactive or inconclusive.

Legend:
[1] = qHTS assay for small molecule agonists of the p53 signaling pathway (AID 651631; calls by dose curve; further: nearly all actives have a fitted effect of over 15% in size; further: potency means the concentration at half of the fitted maximal effect)
How it was run: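 Readout was fluorescence from the LiveBLAzer FRET substrate, applied for 2 h at room temperature after 16 h compound exposure at 37 °C. Cells were the p53RE-bla HCT-116 line, with beta-lactamase driven by p53 response elements.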

[2] = qHTS assay for small molecules that induce genotoxicity in human embryonic kidney cells expressing luciferase-tagged ATAD5 (AID 651632); further: nearly all actives have a fitted effect of over 15% in size; further: potency means the concentration at half of the fitted maximal effect
How it was run: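 Genotoxicity read-out via ATAD5-luciferase: HEK293T cells, 16 hr compound incubation at 37C, Amplite detection.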

[3] = qHTS assay for small molecule agonists of the p53 signaling pathway - cell viability (AID 651633; calls by dose curve; further: nearly all actives have a fitted effect of over 30% in size; further: potency means the concentration at half of the fitted maximal effect)
How it was run: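 p53RE-bla cells, seeded at 4,000 per well and rested 5 h at 37 C/5% CO2, received compounds in DMSO for 16 h at 37 C. CellTiter-Glo was then added, and luminescence was read after 30 min at room temperature to gauge cytotoxicity.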

[4] = qHTS assay for small molecules that induce genotoxicity in human embryonic kidney cells expressing luciferase-tagged ATAD5 - cell viability (AID 651634; calls by dose curve; further: nearly all actives have a fitted effect of over 25% in size; further: potency means the concentration at half of the fitted maximal effect)
How it was run: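 Live-cell protease activity (CellTiter-Fluor, fluorescence) indicates viability. HEK293T cells with luciferase-tagged ATAD5; 15.5 hr compound treatment at 37C.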

[5] = qHTS assay for small molecule disruptors of the mitochondrial membrane potential - cell viability (AID 720634; calls by dose curve;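 further: human HepG2 liver cancer cells; nearly all actives have a fitted effect of over 20% in size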)
How it was run: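 Human hepatoma HepG2 cells were treated for 1 hr with test chemicals, then given m-MPI dye and CellTiter-Glo. Cell viability reflects luminescence proportional to cellular ATP.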

[6] = qHTS assay for small molecule disruptors of the mitochondrial membrane potential (AID 720635); further: potency means the concentration at half of the fitted maximal effect
How it was run: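 HepG2 cells (2,000/well) attached overnight at 37C, then took compound for 1 hr at 37C, 5% CO2. Mito-MPS dye was added for 30 min; fluorescence was read at 490/535 nm (monomers) and 540/590 nm (aggregates).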

[7] = qHTS assay to test for compound auto fluorescence at 590 nm (red) in HepG2 cells (AID 720674); further: potency means the concentration at half of the fitted maximal effect
How it was run: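 Rose Bengal sodium served as the red fluorophore standard. HepG2 monolayers (overnight attachment, MEM with 10% FBS) were exposed to test compounds for 1 hr at 37 C and read at Ex 540/Em 590 nm.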

[8] = qHTS assay to test for compound auto fluorescence at 535 nm (green) in HepG2 cells (AID 720675)
[9] = qHTS assay to test for compound auto fluorescence at 460 nm (blue) in HEK293 cells (AID 720678); further: potency means the concentration at half of the fitted maximal effect
How it was run: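 Cells were seeded and left to adhere for 4-5 hr at 37C. Compounds were then pin-transferred. After an overnight incubation at 37C under 5% CO2, intrinsic fluorescence at 405/460 nm was measured and referenced to triamterene.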

[10] = qHTS assay to test for compound auto fluorescence at 590 nm (red) in HEK293 cells (AID 720679); further: potency means the concentration at half of the fitted maximal effect
How it was run: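 Each well held 2,000 HEK293 cells in medium containing 10% dialyzed FBS. Following 4-5 hr attachment at 37C, 23 nL test compound or DMSO was added; plates sat overnight, and red fluorescence (540/590nm) was recorded.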

[11] = qHTS assay to test for compound auto fluorescence at 535 nm (green) in HEK293 cells (AID 720680)
[12] = qHTS assay to test for compound auto fluorescence at 460 nm (blue) in HEK293 cell free culture (AID 720681); further: potency means the concentration at half of the fitted maximal effect
How it was run: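 Test compounds were pinned into cell-free culture medium (DMEM with 10% FBS) and fluorescence was read directly at Ex/Em 405/460 nm. Signals were expressed as fluorescence equivalents of triamterene, with DMSO vehicle as control.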

[13] = qHTS assay to test for compound auto fluorescence at 535 nm (green) in HEK293 cell free culture (AID 720682)
How it was run: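 Compounds were pin-transferred into cell-free DMEM with 10% FBS, and green fluorescence was read at excitation 485 nm and emission 535 nm. Intensities were expressed as fluorescein-equivalent values.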

[14] = qHTS assay to test for compound auto fluorescence at 590 nm (red) in HEK293 cell free culture (AID 720683); further: potency means the concentration at half of the fitted maximal effect
How it was run: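 Tox21 10K library compounds were pinned into cell-free DMEM with 10% FBS and fluorescence was read at excitation 540 nm. Activity is expressed as Rose Bengal sodium equivalency.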

[15] = qHTS assay to test for compound auto fluorescence at 590 nm (red) in HepG2 cell free culture (AID 720684); further: potency means the concentration at half of the fitted maximal effect
How it was run: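 Measured in medium alone (MEM containing 10% FBS) following pintool addition of compound; emission at 590 nm with 540 nm excitation, referenced to Rose Bengal sodium.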

[16] = qHTS assay to test for compound auto fluorescence at 460 nm (blue) in HepG2 cell free culture (AID 720685); further: potency means the concentration at half of the fitted maximal effect
How it was run: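 Compound (23 nL) or DMSO pinned into cell-free MEM with 10% FBS; blue fluorescence read at 405/460 nm excitation/emission, expressed as auto-fluorescence equivalency to triamterene.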

[17] = qHTS assay to test for compound auto fluorescence at 535 nm (green) in HepG2 cell free culture (AID 720686)
[18] = qHTS assay to test for compound auto fluorescence at 460 nm (blue) in HepG2 cells (AID 720687); further: potency means the concentration at half of the fitted maximal effect
How it was run: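 Cells (2,000/well in MEM with 10% FBS) attached overnight at 37 C, then were exposed to compound or DMSO for 1 hr at 37 C, 5% CO2. Fluorescence read at Ex/Em 405/460 nm, expressed as triamterene-equivalent signal.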

[19] = biological target: Glucocorticoid receptor (Homo sapiens) (UniProt P04150); test: qHTS assay to identify small molecule antagonists of the glucocorticoid receptor (GR) signaling pathway (AID 720692; active means well fitted inhibition curve with a large enough effect in the signal ratio in the repeat runs, not every such curve was filed as active; the % refers to the signal ratio; further: potency means the concentration at half of the fitted maximal effect)
Chain of Glucocorticoid receptor (Homo sapiens) (P04150 whole entry, looked up): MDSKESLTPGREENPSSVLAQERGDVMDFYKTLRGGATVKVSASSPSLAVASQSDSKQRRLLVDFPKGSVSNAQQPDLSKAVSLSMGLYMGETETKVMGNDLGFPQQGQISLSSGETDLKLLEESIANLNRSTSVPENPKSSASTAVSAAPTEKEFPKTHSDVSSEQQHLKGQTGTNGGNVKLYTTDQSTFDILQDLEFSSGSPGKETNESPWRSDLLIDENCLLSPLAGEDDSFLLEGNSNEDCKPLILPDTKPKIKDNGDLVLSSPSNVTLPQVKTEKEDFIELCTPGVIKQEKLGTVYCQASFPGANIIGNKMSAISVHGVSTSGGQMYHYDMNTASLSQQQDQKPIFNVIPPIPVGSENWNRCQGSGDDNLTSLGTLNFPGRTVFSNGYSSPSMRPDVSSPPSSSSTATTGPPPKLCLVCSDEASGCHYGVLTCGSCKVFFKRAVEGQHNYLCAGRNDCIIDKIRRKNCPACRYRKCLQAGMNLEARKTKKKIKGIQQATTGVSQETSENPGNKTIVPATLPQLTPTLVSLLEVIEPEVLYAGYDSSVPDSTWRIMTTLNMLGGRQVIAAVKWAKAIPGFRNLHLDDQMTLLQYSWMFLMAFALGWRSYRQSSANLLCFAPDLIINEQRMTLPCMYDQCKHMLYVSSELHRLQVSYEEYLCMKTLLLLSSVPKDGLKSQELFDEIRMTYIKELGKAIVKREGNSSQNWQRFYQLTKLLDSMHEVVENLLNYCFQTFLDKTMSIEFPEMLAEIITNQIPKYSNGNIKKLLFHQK
How it was run: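 Fluorescence from cleaved LiveBLAzer B/G FRET substrate reports GRE-driven beta-lactamase in HeLa cells; compounds are tested against 5 nM dexamethasone (final) over 18 h at 37 C, substrate incubation 2 h at room temperature.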

[20] = biological target: Glucocorticoid receptor (Homo sapiens) (UniProt P04150); test: qHTS assay to identify small molecule agonists of the glucocorticoid receptor (GR) signaling pathway (AID 720691; active means well fitted activation curve with a large enough effect in the signal ratio in the repeat runs, not every such curve was filed as active; the % refers to the signal ratio); settings: GR-bla HeLa, beta-lactamase reporter ratio, 18 h; activation: at 62.4 µM (top of the series)
How it was run: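 Beta-lactamase reporter activity, read as fluorescence intensity, was measured in GR-bla HeLa cells exposed to compounds for 18 h at 37 C and then loaded with LiveBLAzer B/G FRET substrate for 2 h at room temperature.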
On the % scale 0 is the no-effect control and ±100 the full control effect; tags describe the fitted curve by direction and shape or compound fluorescence and quenching.

COC(=O)C1=C(C)NC(C)=C(C(=O)OCC(C)C)C1c1ccccc1[N+](=O)[O-] (configuration not stated)
active: Potency [1] 26.6 µM | Potency [4] 29.8 µM and 48.6 µM | Potency [6] 11.9 µM and 43.3 µM | Potency [19] 24.5 µM
inactive: Potency [2] | Potency [3] | Potency [5] | Potency [7] | Potency [8] | Potency [9] | Potency [10] | outcome [11] | Potency [12] | outcome [13] | Potency [14] | Potency [15] | Potency [16] | Potency [17] | Potency [18]

CSc1ccc(C(=O)c2[nH]c(=O)[nH]c2C)cc1
inactive: Potency [1] | Potency [2] | Potency [3] | Potency [4] | Potency [5] | Potency [6] | Potency [7] | Potency [8] | Potency [9] | Potency [10] | outcome [11] | Potency [12] | outcome [13] | Potency [14] | Potency [15] | Potency [16] | Potency [18]

NC(=O)CC[C@@H]1NC(=O)[C@H](Cc2ccccc2)NC(=O)[C@H](Cc2ccc(O)cc2)NC(=O)CCSSC[C@@H](C(=O)N2CCC[C@H]2C(=O)N[C@@H](CCCN=C(N)N)C(=O)NCC(N)=O)NC(=O)[C@H](CC(N)=O)NC1=O
inactive: Potency [1] | Potency [2] | Potency [3] | Potency [4] | Potency [5] | Potency [6] | Potency [7] | Potency [9] | Potency [10] | Potency [12] | Potency [14] | Potency [15] | Potency [16] | Potency [17] | Potency [18]

NC(=O)NS(=O)(=O)c1ccc(N)cc1
inactive: Potency [1] | Potency [2] | Potency [3] | Potency [4] | Potency [5] | Potency [7] | Potency [8] | Potency [9] | Potency [10] | outcome [11] | Potency [12] | outcome [13] | Potency [14] | Potency [15] | Potency [16] | Potency [17] | Potency [18] | Potency [20]

C[C@@H]1C[C@H]2[C@@H]3CCC4=CC(=O)C=C[C@]4(C)[C@@]3(Cl)[C@@H](O)C[C@]2(C)[C@@]1(OC(=O)c1ccco1)C(=O)CCl
active: Potency [6] 11.4 µM
inactive: Potency [1] | Potency [2] | Potency [3] | Potency [4] | Potency [5] | fluorescence, relative to Rose Bengal [7] -0.134% [at 18.6 µM] | fluorescence, % of triamterene [9] 0.0948% [at 18.6 µM] | fluorescence, % of fluorescent control [10] 0.225% [at 18.6 µM] | fluorescence, % of fluorescent control [12] 0.0036% [at 18.6 µM] | fluorescence, % of Rose Bengal [15] -0.333% [at 18.6 µM] | fluorescence, % of fluorescent control [16] -0.0123% [at 18.6 µM] | fluorescence, % of fluorescein control [17] -0.0158% [at 18.6 µM] | fluorescence, % of fluorescent control [18] -0.0042% [at 18.6 µM]

CCN1/C(=C/C=C/c2sc3ccccc3[n+]2CC)Sc2ccccc21
active: Potency [1] 15 µM | Potency [3] 16.8 µM | Potency [4] 10.6 µM | Potency [7] 12.6 µM | Potency [10] 11.2 µM [fluorescent] | Potency [14] 11.2 µM [fluorescent] | Potency [15] 14.1 µM [fluorescent]
inactive: Potency [2] | Potency [5] | Potency [8] | Potency [9] | Potency [12] | outcome [13] | Potency [17] | Potency [18]

N/C(=N\N=C\c1ccc(Cl)cc1)N/N=C/c1ccc(Cl)cc1
inactive: Potency [2] | Potency [4] | Potency [5] | Potency [7] | Potency [8] | Potency [9] | Potency [10] | Potency [12] | outcome [13] | Potency [14] | Potency [15] | Potency [16] | Potency [18] | Potency [20] | Potency [19]
active: Potency [1] 26.6 µM | Potency [3] 26.6 µM

N=C1N=C(N)c2cc3ccccc3cc21
active: Potency [1] 9.69 µM | Potency [2] 19.3 µM | Potency [3] 12.2 µM | Potency [6] 3.06 µM | Potency [9] 35.5 µM [fluorescent] | Potency [12] 31.6 µM | Potency [16] 28.2 µM [fluorescent] | Potency [18] 38.7 µM [fluorescent]
inactive: Potency [4] | Potency [5] | Potency [7] | Potency [8] | outcome [11] | outcome [13] | Potency [15] | Potency [17]

CCCC1O[C@@H]2C[C@H]3[C@@H]4CCC5=CC(=O)C=C[C@]5(C)[C@H]4[C@@H](O)C[C@]3(C)[C@]2(C(=O)CO)O1 (some centres not stated)
inactive: Potency [1] | Potency [2] | Potency [3] | Potency [4] | Potency [5] | Potency [6] | Potency [7] | Potency [8] | Potency [9] | outcome [11] | Potency [12] | outcome [13] | Potency [14] | Potency [15] | Potency [16] | Potency [18]

Cc1c(C)c2c(c(C)c1O)CCC(C)(COc1ccc(CC3SC(=O)NC3=O)cc1)O2 (configuration not stated)
active: Potency [1] 29.8 µM and 54.5 µM | Potency [3] 29.8 µM and 61.1 µM | Potency [6] 9.44 µM and 10.9 µM
inactive: Potency [2] | Potency [4] | Potency [5] | Potency [7] | Potency [8] | Potency [9] | Potency [10] | Potency [12] | outcome [13] | Potency [14] | Potency [15] | Potency [16] | Potency [17] | Potency [18]

CO[Si](CCCNc1ccccc1)(OC)OC
inactive: Potency [1] | Potency [2] | Potency [3] | Potency [4] | Potency [5] | Potency [6] | Potency [7] | Potency [8] | Potency [9] | Potency [10] | outcome [11] | Potency [12] | outcome [13] | Potency [15] | Potency [16] | Potency [17] | Potency [18] | Potency [20] | Potency [19]

CNC(=O)c1ccccc1
inactive: Potency [1] | Potency [2] | Potency [3] | Potency [4] | Potency [5] | Potency [6] | Potency [7] | Potency [8] | Potency [9] | Potency [10] | outcome [11] | Potency [12] | outcome [13] | Potency [14] | Potency [15] | Potency [16] | Potency [17] | Potency [18] | Potency [20]

CCCC/C=C/CCCCO
inactive: Potency [1] | Potency [2] | Potency [3] | Potency [4] | Potency [5] | Potency [7] | Potency [8] | Potency [9] | outcome [11] | Potency [12] | Potency [14] | Potency [15] | Potency [16] | Potency [17] | Potency [18] | Potency [20] | Potency [19]

O=C(Nc1ccc(Oc2ccc(Cl)cc2)c(Cl)c1)c1cc(I)cc(I)c1O
inactive: Potency [2] | Potency [4] | Potency [5] | Potency [7] | Potency [8] | Potency [9] | Potency [10] | outcome [11] | Potency [12] | outcome [13] | Potency [14] | Potency [15] | Potency [16] | Potency [17] | Potency [18]
active: Potency [1] 10.6 µM | Potency [3] 4.22 µM | Potency [6] 2.37 µM
